# Source: PubChem (several laboratories)
# Most compounds without a hit are left out; they make up all but 3.1% or so of the library.
# TROY NFkB inh – TROY signaling inhibition; AID 1347056; 0.98% of 360,000 active; Q293 LMP1-TROYcd NF-kB luciferase reporter, 4 h; inhibition, % at 10 µM;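 active means compounds whose plate-normalised and pattern-corrected inhibition of the luciferase reporter signal at the single screening dose is 50% or more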
# EBV LMP1 NFkB – Epstein-Barr LMP1 NF-kappaB reporter inhibition; LMP1-induced NF-kappaB luciferase reporter cells, luminescence; AID 504558; 0.69% of 350,000 active; inhibition, % at 12.5 µM; in the data active means inhibition above about 41%; inconclusive means no clear call, values can overlap the other calls;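 further: 0% = neutral control wells and 100% = reference inhibitor control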
# PAX8 reporter – PAX8 transcriptional activity inhibition | RMG-I TPO-luciferase reporter, SteadyGlo, 24 h | inhibition, % at 12.6 µM | 1.2% of 360,000 active;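 active means mean replicate inhibition at least 60% with every replicate also reaching 60%; inconclusive means only one of the two criteria is met; inactive means mean below 60% and not all replicates reaching 60%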;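 further: luciferase light reporting Pax8 driven TPO promoter activity; plate controls were median of neutral control wells for no effect and mitoxantrone controls for full effect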
# EWS-Fli block – inhibitors of EWS/Fli oncoprotein transcriptional activity | A673 NR0B1-luciferase reporter, viability-normalised | inhibition, % at 12.6 µM | AID 651661 | 0.67% of 350,000 active;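 active means mean inhibition of at least 50% after viability correction, with every replicate also passing that limit; inconclusive means mean reaches 50% but only one of two replicates passes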;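 further: firefly luciferase signal divided by Alamar Blue viability fluorescence both relative to DMSO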
# TWEAK Fn14 block – TWEAK-Fn14 signaling inhibition | inhibition, % at 10 µM | TWEAK-stimulated Fn14 reporter cells, luciferase luminescence, 8 h | 2% of 360,000 active; in the data active means inhibition above about 50%
# LGR2 inh – Drosophila LGR2 receptor signaling inhibition | HEK293 LGR2, CRE-luciferase, bursicon-stimulated, 4 h | inhibition, % at 9.99 µM | 0.35% of 380,000 active | AID 720647;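 active means drop in luminescence signal, shown as inhibition above about 50% in the replicate tests, limit read from the data, passing the limit was not always enough; inconclusive means probably only some replicates passing the limit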;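 further: agonist challenge used bursicon conditioned medium at about half maximal strength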
# * marks the source's active call; other numbers are inactive results; ? = inconclusive; . = not tested or not shown; ! = not confirmed by another sample.
SMILES,TROY NFkB inh,EBV LMP1 NFkB,PAX8 reporter,EWS-Fli block,TWEAK Fn14 block,LGR2 inh
CCOc1ccc(N/C=C/C(=O)c2ccccc2)c([N+](=O)[O-])c1,49,20,-26,60*,86*,91*
CCc1ccc(-n2cccc2/C=C2/C(=N)N3C(=NC2=O)SN=C3S(C)(=O)=O)cc1,59*,-13,9,.,-6,16
O=C(O)c1ccc(N=NNc2cccc([N+](=O)[O-])c2)cc1,-64,-31,-87,-2,15,-47
CCC(C)Nc1nc(-c2cccc(OC)c2O)nc2ccccc12 (stereo not drawn),60*,-2,24,.,64*,.
CC1CCCC(NC(=O)COC(=O)CN2C(=O)C3CCCCC3C2=O)C1C (stereo not drawn),11,-12,6,2,50*,-16
Cc1nc(NC(=O)c2ccccc2)sc1-c1csc(NCCc2ccccc2)n1,-38,10,-17,.,54*,.
Cc1cc(C)c(C(=O)Nc2ccc3c(c2)OCCO3)c(C)c1,-70,-22,-37,-65,-21,2
CC(=O)N1[C@@H](CO)[C@H](c2ccccc2)C12CN(C(=O)c1ccc3c(c1)OCO3)C2,.,.,.,-1,.,1
c1ccc2c(-c3ccc4nncn4c3)cncc2c1,40,.,-21,-14,78*,19
CO[C@@H]1CN(C)C(=O)c2cc(NC(=O)C3CCCCC3)ccc2OC[C@H](C)N(C)C[C@@H]1C,.,.,2,-9,.,-8
O=C(C[C@@H]1C[C@@H]2c3cc(NS(=O)(=O)c4ccc(F)cc4)ccc3O[C@@H]2[C@@H](CO)O1)NCc1ccccc1,.,.,17,-2,.,4
CCn1cc(C(=O)NCc2ccccc2)c(=O)c2cc(F)c(N3CCN(C(=O)c4ccco4)CC3)cc21,36,1,.,.,68*,.
C[C@H](CO)N1C[C@H](C)[C@H](CN(C)S(=O)(=O)c2cccs2)Oc2ccc(NC(=O)Nc3ccc(C(F)(F)F)cc3)cc2CC1=O,.,.,15,56*,.,9
C[C@]12CCC(O)CC1CCC1C2CC[C@]2(C)C(c3cc(C(F)(F)F)n[nH]3)CCC12 (stereo partly drawn),61*,13,5,11,-36,7
COc1ccccc1-c1cn[nH]c1-c1ccc(OCc2ccccc2)cc1O,20,5,-15,11,3,-10
COc1ccc2c3c(n(C)c2c1)[C@@H](CO)N(Cc1ccc2c(c1)OCO2)CC31CCN(C(C)=O)CC1,.,.,-5,4,.,-14
CC(C)N=C(NS(=O)(=O)c1ccccc1)C(Cl)(Cl)Cl,77*,-2,96*,48,101*,62*
Cc1noc(C)c1S(=O)(=O)Nc1ccc2c(c1)CC(=O)N([C@@H](C)CO)C[C@H](C)[C@H](CN(C)C)O2,.,.,0,-5,.,-6
COc1ccc(CN(C)C[C@H]2OCCCC[C@@H](C)Oc3ccc(NC(=O)Nc4ccc(F)cc4)cc3C(=O)N([C@H](C)CO)C[C@H]2C)cc1,.,.,52,67*,.,-19
C[C@@H]1CN([C@H](C)CO)C(=O)c2cccc(NC(=O)NC3CCCCC3)c2O[C@@H]1CN(C)C(=O)Nc1ccc2c(c1)OCO2,.,.,7,-7,.,-10
COc1ccc(S(=O)(=O)Nc2ccc3c(c2)C(=O)N([C@H](C)CO)C[C@@H](C)[C@H](CN(C)S(=O)(=O)c2ccc(OC)cc2)OCCCC[C@H](C)O3)cc1,.,.,-4,11,.,11
CC(=O)c1sc(NC(=O)C2(F)C(F)(F)C(F)(F)C(F)(F)C(F)(F)C2(F)F)nc1C,62*,5,.,26,65*,2
N#C/C(=N\Nc1cccc([N+](=O)[O-])c1)C(=O)c1ccc(Br)cc1,33,38,91*,26,52*,44
CO[C@H]1CN(C)C(=O)c2ccc(NC(=O)C3CC3)cc2OC[C@H](C)N(Cc2ccc(F)cc2)C[C@@H]1C,.,.,.,-4,.,-1
COc1ccccc1CNc1nc(NCc2cccc(OC)c2OC)c2sccc2n1,75*,.,58,14,76*,29
COc1ccc(N(C(=O)CCl)C(C(=O)NCCc2ccccc2)c2cccs2)cc1 (stereo not drawn),-17,-3,113*,42,60*,15
O=C(COC(=O)c1ccc2c(c1)OCCO2)Nc1cccc(S(=O)(=O)N2CCOCC2)c1,56*,-2,23,-1,26,20
CC(C)(O)C#Cc1ccc([C@@H]2C[C@H]3CN(c4ccccc4)C(=O)[C@]34CCCN24)s1,2,54*,?,16,19,1
O=c1c2ccccc2ncn1-c1ccc2c(c1)OCCO2,-4,0,.,.,51*,-36
N#C/C(=C\c1ccc(OCc2ccc(C(=O)O)cc2)cc1)C(=O)N1CCOCC1,-63,84*,87*,81*,-6,80*
